Data taken from ChEMBL document CHEMBL3988442, “University of Dundee, Small-Polar-MMV Screening Library” (2021).
In all, about 85,000 compounds went through this assay and about 440 (0.52%) showed an effect of 50% or more. The sample holds strong results, similar compounds and a random draw of the others, so the mix is not that of the screen.

Test: In vitro enzyme assay to detect hydrolysis of chlorophenol red-beta-D-[…] directly proportional to the number of Toxoplasma stably expressing beta-galactosidase
Type: functional, organism-based, Toxoplasma gondii
Design: scale not given: in the data most compounds retested in dose-response had high values

Row | Compound | Percent Effect (50 µM) [%] | Percent Effect (10 µM) [%]
1 | CNC(=O)c1cccc(NCc2nc(C)cs2)n1 | -1.003 | –
2 | Cc1n[nH]c(SCCN)n1 | 7.335 | –
3 | COc1ccc2c(c1)CCCC2N (stereo not drawn) | 9.435 | –
4 | Cc1cc(C)n(C2CN(CC(=O)N(C)Cc3ccc(C)o3)C2)n1 | – | 1.659
5 | CC(C)c1cc(NC(=O)c2cccnc2)[nH]n1 | – | 41.77
6 | CC(=O)Nc1cn[nH]c1 | -20.18 | –
7 | CCN(CC)CCNC(=O)c1ccc(-n2ccc3ccccc32)s1 | – | 63.07
8 | CN1Cc2cc(O)ccc2C1=O | 4.771 | –
9 | O=C(NCC(F)(F)F)C1CCN(CC(F)F)CC1 | -5.562 | –
10 | NCc1cccc(OCC(F)F)c1 | -2.735 | –
11 | CCN(CCNS(=O)(=O)C1CCOCC1)C(=O)OC(C)(C)C | – | 6.938
12 | NC(=O)CN(CCCO)Cc1ccccc1 | -1.308 | –
13 | Cc1ccc(C(=O)NC2CCN(C(C)C)CC2)o1 | -16.97 | –
14 | O=C(NCCn1cnc(C2CCCC2)cc1=O)NCc1cccs1 | – | 56.76
15 | CN1CCCN(C(=O)c2ccc(N(C)C)cc2F)CC1 | -3.403 | –
16 | Cn1cc(C(N)=O)c(NCc2ccc(F)c(C#N)c2)n1 | -8.67 | –
17 | CN(CCOc1ccc(Cl)cc1)CCC(N)=O | -5.352 | –
18 | COc1ccc2cc(C(=O)N(C)C)c(C)nc2c1 | -8.962 | –
19 | O=C1NCCN(C(=O)c2ccc(Br)o2)C1c1cccs1 (stereo not drawn) | 99.65 | –
20 | O=C(Nc1ccncc1)NC1CCN(c2ccccc2OC(F)F)C1 (stereo not drawn) | – | 74.41
21 | CCn1nc(C)c2nc(C(C)C)nc(NCCOC)c21 | – | 21.04
22 | COCC(=O)N1C[C@@H](OCc2cccnc2)[C@H]2OCCC[C@@H]21.O=C(O)C(F)(F)F | – | 1.724
23 | COCCC1(CN2CCC(C(N)=O)C2)CCC1 (stereo not drawn) | 68.22 | –
24 | CN(C)CCNC(=O)c1cc(-c2cnc(N3CCCC3)nc2)cn1C.O=C(O)C(F)(F)F | – | 16.58
25 | COc1ccc(NC(=O)CN)cc1Cl | 1.653 | –
26 | COc1cc(Br)ccc1CCCNC(=O)C(C)O (stereo not drawn) | 0.2477 | –

Row | Compound | Percent Effect (50 µM) [%] | Percent Effect (10 µM) [%]
27 | c1csc(-c2noc(C3CCCOC3)n2)c1 (stereo not drawn) | – | -3.059
28 | O=C(NCCc1ccccn1)Nc1cn[nH]c1 | -7.115 | –
29 | CS(=O)(=O)CCn1ccnc1-c1ccc(Cl)s1 | -2.415 | –
30 | CC(=O)c1csc(C(=O)N2CCCC2C(C)(C)O)c1 (stereo not drawn) | -8.417 | –
31 | CC(C)(C)c1cn2c(n1)C(CNCc1cnn3ccccc13)CCC2 (stereo not drawn) | – | 84.08
32 | CCCNC(=O)c1cc(-c2cnc(N3CCCC3)nc2)cn1C | – | 59.81
33 | CN(CCN)S(=O)(=O)c1cccs1 | -2.794 | –
34 | Cc1cc(C)n(-c2nc(NCCCO)c3c4c(sc3n2)CCCC4)n1 | – | 81.16
35 | CC1COc2ccccc2N1CC(N)=O (stereo not drawn) | -5.521 | –
36 | N#Cc1c(Cl)nsc1NCc1cccnc1OCC(F)(F)F | – | 25.91
37 | Cc1cc(S(=O)(=O)N[C@@H]2CCOC[C@H]2O)n(C)n1 | 15.92 | –
38 | Cc1nn(C)c2c(=O)n(CC(=O)Nc3cc(Cl)cc(Cl)c3)nnc12 | – | -3.347
39 | CC(C)CNc1cc(-c2c[nH]nc2C2CCN(C(=O)C3CC3)C2)ccn1 (stereo not drawn) | – | 86.59
40 | CCOC(=O)N1CCN(C(=O)c2onc(C)c2Cl)CC1 | 1.461 | –
41 | Cc1nn(C)c2c(=O)n(C(C)C)c(NCC3CCCO3)nc12 (stereo not drawn) | – | 6.206
42 | Cn1ncc(C(=O)N2CCN(CCS(C)(=O)=O)CC2)c1Cl | – | 67.81
43 | CCNC(=O)NCc1nn(CCN2CCCC2)c(=O)c2ccccc12 | – | 21.21
44 | CCOc1ccccc1C(=O)N1CCC(N)CC1 | 9.165 | –
45 | COC(=O)c1cn(CC(=O)Nc2cccc(F)c2)nn1 | -28.09 | –
46 | CN(C)[C@H]1CCCCN(C(=O)Cn2cc(Cl)cn2)C1 | 95.45 | –
47 | CN(C)c1ncccc1N | 1.469 | –
48 | Cc1noc(C)c1S(=O)(=O)N(C)Cc1ccoc1 | -13.17 | –
49 | COc1ccc(N2Cc3nc(N)ncc3C2=O)cc1 | – | 9.612
50 | CNc1ncc2c(n1)CN(Cc1ccc(Cl)cc1)C2=O | – | -51.17
51 | Cc1nc(C)c(CNC(=O)c2ccnnc2)s1 | -0.5239 | –
52 | Cc1ccoc1C(=O)NC1CCN(Cc2ccccc2F)CC1 | – | -8.886

Row | Compound | Percent Effect (50 µM) [%] | Percent Effect (10 µM) [%]
53 | CCCc1nnc(NCc2cccnc2)o1 | -5.41 | –
54 | C[S+]([O-])c1nncn1Cc1cccc2cccnc12 (stereo not drawn) | -6.749 | –
55 | CC(C)CCC(=O)N1CCC(C)(CO)C1 (stereo not drawn) | 58.28 | –
56 | O=C(Cn1cc(Br)ccc1=O)NCC1CCOC1 (stereo not drawn) | -15.74 | –
57 | Cc1nc(C2(O)CCCNCC2)sc1CCOc1ccc(F)c(F)c1.Cl (stereo not drawn) | – | 36.46
58 | CCOC1CCCN(C(=O)c2ccc(C)[nH]c2=O)C1 (stereo not drawn) | 1.701 | –
59 | COC(=O)c1ccc(CN2CCCC(CO)C2)cc1 (stereo not drawn) | -14.35 | –
60 | CCCc1nc(NCCCn2ccnc2)c2c(n1)c(C)nn2CC | – | 67.95
61 | Cc1cc(CN2CCOC(Cn3nc(C)cc3C)C2)on1 (stereo not drawn) | – | -42.92
62 | CCc1ncc(C(=O)c2ccc(OC)cc2)n1C | – | -0.6627
63 | Cc1cc2c(cc1S(=O)(=O)N1CCCC(N)C1)OCO2 (stereo not drawn) | 6.23 | –
64 | CC(C)OCC(O)CN1CCN(C(C)C)CC1 (stereo not drawn) | -5.583 | –
65 | O=C(c1cnsn1)N1CC=C(c2ccccc2)CC1 | 3.694 | –
66 | COCC(=O)N1CCCN(Cc2cnn(C)c2)CC1 | 1.219 | –
67 | O=C([C@@H]1CCO[C@@H]2CCN(CC3CC3)C[C@H]21)N1CCCC1 | – | -7.409
68 | O=C(O)C(F)(F)F.O=C(O)C(F)(F)F.c1ccc(CCN2CCn3cc(Cn4cccn4)nc3C2)cc1 | – | -2.685
69 | CCN(CC)S(=O)(=O)N1CCNCC1 | -3.294 | –
70 | CCNc1cccc(OC)c1 | -5.589 | –
71 | NCc1cccc(-c2ccccn2)n1 | 73.75 | –
72 | CCn1cc(S(=O)(=O)NCC2CCN(C3CC3)C2)cn1 (stereo not drawn) | 3.955 | –
73 | CC(C)c1cc(=O)[nH]c(-n2nc(C3CC3)cc2N)n1 | – | 94.68
74 | COCC(=O)N1CCCCCC1C1CCNCC1 (stereo not drawn) | -2.687 | –
75 | Cc1ccc(C(=O)NCCCN2CCCC2)cc1 | 3.9 | –
76 | CCc1ccc(CN2CCCn3c(nc(Cn4ccnc4)cc3=O)C2)o1.O=C(O)C(F)(F)F.O=C(O)C(F)(F)F | – | 1.534
77 | Cn1nnc2c1C(COCC1CC1)CN(C(=O)Cc1ccsc1)C2 (stereo not drawn) | – | -4.213
78 | CNCCCOC(C)C | -2.494 | –
